Test results published in ChEMBL document CHEMBL3988442, “University of Dundee, Small-Polar-MMV Screening Library” (2021).

Each molecule was assayed against AMP-activated protein kinase, AMPK (Homo sapiens) (UniProt P54646+O43741+P54619+Q9UGJ0+Q9Y478+Q13131+Q9UGI9) (assay: AMP-dependent Kinase enzyme assay. An in vitro enzyme assay that detects ADP turnover that is directly proportional to AMPK activity. This uses naive AMPK that is activated during the assay with MK-8722). Details: 30 µM.
Format: functional
Parameters: scale not given: direction of the effect not stated beside the values

Row | SMILES | Percent Effect
1 | CCOC(=O)N1CCN(C(=O)Cn2ccc3ncccc3c2=O)CC1 | -0.626%
2 | CCc1nc2n(n1)CC(NCC1=Cc3ccc(OC)cc3OC1)CC2 (stereo not given) | 8.35%
3 | CC(C)(NCCCOc1ccc(C#N)cc1)c1nccs1 | 3.77%
4 | Cc1cnn(Cc2cccc(OCC(N)=O)c2)c1 | -0.231%
5 | NC(=O)C1(Cc2ccccc2-c2cncnc2)CCCNC1 (stereo not given) | 3.1%
6 | COCc1c(Br)cccc1NC(=O)CC(F)(F)F | -6.57%
7 | CN(C)C(C(=O)N1CCN(CCn2cccc2)CC1)c1cccc(F)c1 (stereo not given) | -11.9%
8 | Cc1nc(C(C)C)sc1C(C)N(C)C(=O)c1ccc(=O)n(C)n1 (stereo not given) | -6.04%
9 | O=C(c1cccc(-n2cnnc2)c1)N1C[C@@H](O)[C@H](N2CCOCC2)C1 | 15.5%
10 | CN(C(=O)c1cccc(C#N)c1)c1nnc(C2CCOC2)s1 (stereo not given) | 5.31%
11 | CCCC(=O)Nc1cnn(CC(=O)Nc2ccc(SC)cc2)c1 | -33.2%
12 | CC(C)C(=O)NCC(=O)N1CCC2(CC1)c1ccccc1[C@@H](N)[C@@H]2O | 3.94%
13 | CC(C)(CN1CCC2(CCOCC2)CC1)N1CCOCC1 | -0.161%
14 | COCCn1ccnc1C1CCCN(C(=O)CSc2nnc(C)o2)C1 (stereo not given) | 1.51%
15 | CC(C)n1nccc1CN1Cc2nccn2CC1c1ccccc1 (stereo not given) | -2.65%
16 | Cc1cccc(Nc2noc3c2CN(C(=O)c2ccn(C)n2)CC3)c1C | 3.74%
17 | Cc1nn(C)c(C)c1C1COCCN1C(=O)CSC(C)(C)C (stereo not given) | -7.18%
18 | CC(C)(C)c1cc(CNC(=O)c2cc(COc3ccccc3)[nH]n2)[nH]n1 | 17.9%
19 | Cc1nn(C)c2ncnc(NCc3nncn3C3CCCCC3)c12 | 10.1%
20 | CC(c1nc(-c2cccnc2)no1)N(C)CCCOc1ccccc1 (stereo not given) | -4.41%

Row | SMILES | Percent Effect
21 | N#CCCN(CCC#N)C(=O)c1cccc(N2CCNC2=O)c1 | -2.85%
22 | CCOc1ccccc1C(C(=O)O)N(C)Cc1nc(C)c[nH]1 (stereo not given) | 7.59%
23 | CN(CCc1ccccc1)c1cnn(C)c(=O)c1Br | 7.95%
24 | O=C(Nc1ccc2c(c1)C(=O)NC2=O)c1ccc(Cl)s1 | -3.34%
25 | CCN(CCNC(=O)Nc1nnc(C)s1)C(=O)OC(C)(C)C | -0.666%
26 | Cc1cc(C(=O)N2CCNC(=O)CC2)c(C)n1CC(F)(F)F | -2.89%
27 | Cc1nsc(C(=O)NCCCc2ccccc2)n1 | 1.51%
28 | CN(CCc1ccccn1)C(=O)Nc1cccnc1-n1cccn1 | -3.54%
29 | CN(C)S(=O)(=O)N1CCCCCC1c1cc(-c2ccc(F)cc2)no1 (stereo not given) | 18%
30 | Cc1nc2c(c(NCC(=O)NC(C)C)n1)Cc1ccccc1OC2 | 5.96%
31 | CN1CCCN(C[C@@H]2CN(c3nc(C(N)=O)cs3)C[C@@H]2CO)CC1 | -0.955%
32 | COCCN(Cc1nccs1)c1nc2c(s1)c(C)nn2C | -10%
33 | Cc1cc(C)c2cc(C(=O)N3CCNC(=O)C3)[nH]c2c1 | 1.52%
34 | Cc1cc(=O)n2nc(Oc3cccc(I)c3)sc2n1 | -1.18%
35 | CCN1CC2(CCN(CC3CCCO3)CC2)OC1=O (stereo not given) | -9.49%
36 | Cc1cccc(COc2ccc(C(C)NC(=O)CNC(N)=O)cc2)c1 (stereo not given) | 1.42%
37 | Cc1c(C(=O)NCCCS(C)(=O)=O)cccc1-c1ccccn1 | 10.6%
38 | CC(C)c1nc(C2CCCN2CCS(C)(=O)=O)no1 (stereo not given) | 6.84%
39 | CC(C)C(NC(=O)C1CC1)c1cc(O)nc(-c2cccnc2)n1 (stereo not given) | 6.3%
40 | CCN(CC)C(=O)CN1CCCC1C(=O)N(C)C (stereo not given) | -2.41%
